Screening data as filed in PubChem.
Only some compounds are listed: those with a hit (about 12% of all), similar ones and a draw of the others.
HP1b chromo inh – inhibitors of HP1-beta chromodomain binding to methylated histone tails; AlphaScreen HP1-beta / biotin-H3K9me3 peptide binding; Potency, µM (doses to about 114 µM), for inactives: at the top dose activity change, negative = inhibition, hits mostly inhibitors; actives 0.56% (n = 390,000); AID 540317; note: nearly all actives have a fitted effect of over 70% in size
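HP1-beta protein (50 nM final) preincubated 30 min at room temperature with biotinylated H3(1-18)K9me3 peptide (50 nM) in PBS pH 7.4, 0.01% Tween-20, then compound added for 30 min. AlphaScreen streptavidin donor/nickel chelate acceptor beads (10 ug/mL final), 30 min dark, luminescence read.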
G9a inh – blocks human histone lysine methyltransferase G9a; actives 8.8% (n = 350,000); G9a H3K9 monomethylation, AlphaScreen, 2 h; Potency, µM (series often up to 102 µM), for inactives: top-dose activity, negative = inhibition, most hits filed as inhibitors; AID 504332; note: % is set by controls: 0 for no effect and ±100 for the full control effect; nearly all actives have a fitted effect of over 75% in size
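AlphaScreen read-out: biotin-H3K9 peptide (500 nM) methylation by 20 nM enzyme with 20 uM SAM, 2 h at room temperature after 15 min compound preincubation; anti-monomethyl H3K9 antibody plus donor/acceptor beads, 10 min dark.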
BAZ2B block – BAZ2B (human) inhibition; AlphaScreen BAZ2B-H3K14Ac peptide displacement; Potency, µM (top dose mostly 114 µM), for the others: at the highest dose activity change, negative = inhibition, hits mostly inhibitors; AID 504333; actives 4.4% (n = 360,000); note: % is set by controls: 0 for no effect and ±100 for the full control effect; nearly all actives have a fitted effect of over 60% in size
Target sequence (Q9UIF8 whole entry, looked up): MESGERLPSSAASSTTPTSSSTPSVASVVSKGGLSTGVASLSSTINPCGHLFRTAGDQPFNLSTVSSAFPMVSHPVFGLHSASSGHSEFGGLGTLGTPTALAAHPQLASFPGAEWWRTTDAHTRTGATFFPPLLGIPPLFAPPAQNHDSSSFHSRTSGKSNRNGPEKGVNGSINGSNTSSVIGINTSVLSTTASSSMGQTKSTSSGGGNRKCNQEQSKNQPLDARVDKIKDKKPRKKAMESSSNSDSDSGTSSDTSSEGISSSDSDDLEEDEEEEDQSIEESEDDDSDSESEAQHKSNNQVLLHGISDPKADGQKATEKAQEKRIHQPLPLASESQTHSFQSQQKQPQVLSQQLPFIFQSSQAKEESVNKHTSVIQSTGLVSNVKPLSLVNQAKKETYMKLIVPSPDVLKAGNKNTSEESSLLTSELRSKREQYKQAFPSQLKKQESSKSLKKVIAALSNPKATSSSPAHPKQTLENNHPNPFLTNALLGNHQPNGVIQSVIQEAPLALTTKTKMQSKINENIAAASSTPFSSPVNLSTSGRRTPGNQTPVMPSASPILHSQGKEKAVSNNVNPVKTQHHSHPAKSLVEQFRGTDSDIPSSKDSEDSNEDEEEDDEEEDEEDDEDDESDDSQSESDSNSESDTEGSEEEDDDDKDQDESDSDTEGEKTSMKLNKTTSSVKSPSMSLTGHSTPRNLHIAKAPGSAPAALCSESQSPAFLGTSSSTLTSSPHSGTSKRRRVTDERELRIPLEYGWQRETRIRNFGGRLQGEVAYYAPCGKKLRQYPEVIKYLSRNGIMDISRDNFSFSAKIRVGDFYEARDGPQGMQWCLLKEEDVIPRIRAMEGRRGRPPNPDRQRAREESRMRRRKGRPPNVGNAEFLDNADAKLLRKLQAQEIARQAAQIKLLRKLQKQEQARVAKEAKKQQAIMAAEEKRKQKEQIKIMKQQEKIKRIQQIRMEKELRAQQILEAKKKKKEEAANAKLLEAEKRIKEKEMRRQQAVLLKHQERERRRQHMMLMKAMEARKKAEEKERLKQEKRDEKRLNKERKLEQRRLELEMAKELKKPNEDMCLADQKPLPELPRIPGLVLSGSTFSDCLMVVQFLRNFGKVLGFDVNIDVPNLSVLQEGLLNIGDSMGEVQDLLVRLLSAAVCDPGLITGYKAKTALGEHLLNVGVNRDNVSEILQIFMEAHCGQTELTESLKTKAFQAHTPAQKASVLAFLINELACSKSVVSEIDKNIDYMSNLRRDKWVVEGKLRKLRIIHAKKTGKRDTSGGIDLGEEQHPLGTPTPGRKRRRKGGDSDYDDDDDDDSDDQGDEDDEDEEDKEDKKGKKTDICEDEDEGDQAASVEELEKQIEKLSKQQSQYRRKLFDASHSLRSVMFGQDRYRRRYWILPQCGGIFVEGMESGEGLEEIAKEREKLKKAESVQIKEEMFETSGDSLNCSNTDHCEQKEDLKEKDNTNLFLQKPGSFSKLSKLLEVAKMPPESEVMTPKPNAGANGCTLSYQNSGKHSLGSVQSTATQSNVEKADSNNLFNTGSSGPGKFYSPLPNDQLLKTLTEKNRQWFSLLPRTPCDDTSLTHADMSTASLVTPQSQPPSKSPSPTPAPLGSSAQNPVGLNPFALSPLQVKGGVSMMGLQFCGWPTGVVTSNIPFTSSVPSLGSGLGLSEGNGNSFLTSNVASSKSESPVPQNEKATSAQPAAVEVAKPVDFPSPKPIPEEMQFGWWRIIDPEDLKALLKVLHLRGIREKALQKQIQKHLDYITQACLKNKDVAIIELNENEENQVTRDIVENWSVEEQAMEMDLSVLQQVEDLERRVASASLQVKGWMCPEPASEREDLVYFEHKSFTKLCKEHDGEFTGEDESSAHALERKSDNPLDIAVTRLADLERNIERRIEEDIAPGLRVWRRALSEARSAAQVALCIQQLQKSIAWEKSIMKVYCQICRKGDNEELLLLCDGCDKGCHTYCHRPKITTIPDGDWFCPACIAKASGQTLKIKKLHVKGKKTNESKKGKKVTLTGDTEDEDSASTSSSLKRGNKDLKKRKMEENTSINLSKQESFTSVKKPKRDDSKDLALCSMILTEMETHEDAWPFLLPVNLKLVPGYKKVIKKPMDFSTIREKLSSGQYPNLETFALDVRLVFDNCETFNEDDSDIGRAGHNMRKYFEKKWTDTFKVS
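AlphaScreen displacement: compounds (up to 110uM) incubated 30 min at room temperature with a preformed 50 nM BAZ2B/50 nM biotinylated H3K14Ac peptide complex in PBS pH 7.4 with Tween-20. Donor and acceptor beads at 10 ug/mL final added, 20 min light-protected before reading.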
JMJD2A Tudor – inhibitors of human JMJD2A Tudor domain; O75164; AlphaScreen JMJD2A-Tudor / H3K4me3 peptide binding; Potency, µM (highest dose often 114 µM), for inactives: top-dose activity change, negative = inhibition, most hits filed as inhibitors; actives 4.4% (n = 390,000); AID 504339; note: % is set by controls: 0 for no effect and ±100 for the full control effect; nearly all actives have a fitted effect of over 50% in size
Sfp inh – blocks B. subtilis Sfp PPTase activity; Biochemical Sfp PPTase activity, qHTS; Potency, µM, without a hit: largest response in the series, negative = inhibition, usual class: inhibitors; actives 3.5% (n = 310,000);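 note: the enzyme is Sfp with the accession as filed and its product quenches rhodamine fluorescence; 0% = enzyme reaction without inhibitor and -100% = no enzyme wells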
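Step 1, compound plus 15 nM Sfp-PPTase, 15 min, room temperature. Step 2, add rhodamine-CoA (5 uM) and BHQ-2-YbbR (12.5 uM). Step 3, read 525/598 nm fluorescence at 0 and 30 min.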
PLK1 PBD inh – PLK1 (human) polo-box domain binding inhibition; Plk1 PBD binding of FITC phosphopeptide, fluorescence polarization; actives 2.8% (n = 360,000); Potency, µM, inactives show max response, negative = inhibition, most hits filed as inhibitors; P53350; note: series mostly up to about 57 µM; % is set by controls: 0 for no effect and ±100 for the full control effect; nearly all actives have a fitted effect of over 65% in size
Numbers without * were called inactive; ? = inconclusive; . = no result shown; ! = not active in a repeat; [ ] = dose if it differs, or a comment. Calls come from the whole dose curve; as a rule, active = well fitted curve in the direction sought with a large enough effect; inconclusive = small, poorly fitted or top-dose-only effect, or another doubt; inactive = no such curve, though single readings can be large; an effect the other way counts as inactive or inconclusive. Potency is the fitted concentration of half-maximal effect.

SMILES	HP1b chromo inh	G9a inh	BAZ2B block	JMJD2A Tudor	Sfp inh	PLK1 PBD inh
COC(=O)c1cccc(-n2c(C)cc(C=O)c2C)c1C	17%	-7%[59 µM]	?	-24%	3%	4%
COc1cc(C(=O)Nc2ccc(NC(C)=O)cc2)ccc1OCc1ccccc1	13%	?	-6%	7%	-16%	-7%
COc1ccc(-c2onc(C)c2C)cc1S(=O)(=O)N(C)Cc1ccccc1	79%	-4%[59 µM]	-4%	-6%	.	.
Cc1cc(C)cc(NC(=S)N(Cc2ccc(Cl)cc2)Cc2ccc(C(=O)O)cc2)c1	20%	19%	?	-23%	-9%	-8%
Cc1ccccc1NS(=O)(=O)c1nnc(NC(=O)c2ccccc2C)s1	25%	-39%[59 µM]	28µM*!	?	8%	-1%
COc1ccc(/C=N/Nc2nc(C)cc(=O)[nH]2)cc1OC	33%	?	-25%	25µM*	5%	-4%
Cc1csc(NC(=O)C2CCCCC2C(=O)O)n1 (centres undefined)	34%	8%[59 µM]	2%	7%	13%	-11%
CC1=NN(C(N)=S)C(=O)C1N=Nc1ccc(Cl)cc1Cl (centres undefined)	-22%	.	?	50µM*	10%	-29%
Cc1cc(C)n2c(Nc3ccc4c(c3)OCCO4)c(-c3cc4ccccc4o3)nc2n1	.	.	.	.	.	-4%
CC(=O)c1ccc(-n2nncc2C(C)(C)C)cc1	22%	-28%[59 µM]	-3%	-2%	19%	-5%
O=S(=O)(CCC1CCCCN1)c1ccccc1 (centres undefined)	19%	3%	0%	1%	13%	-1%
Cc1nc2ncnn2c(N2CCN(C(c3ccccc3)c3ccccc3)CC2)c1C	1%	?	?	?	79µM*	-9%
CC(C)(C)C1CCC(=NNC(=O)C(=O)NCc2ccco2)CC1 (centres undefined)	25%	20µM*	?	-15%	3%	-13%
Cc1ccc(C)c(Cn2c(=O)n(CCCC(=O)NCc3ccco3)c(=O)c3sccc32)c1	?	-6%	9%	?	10%	30µM*
CC(=O)N1CCN(c2ccc(NC(=O)c3ccccc3)cc2)CC1	29%	9%	3%	-5%	17%	-7%
CC1(C)CC(=O)c2sc(NS(=O)(=O)c3ccc(F)cc3)nc2C1	47%	79µM*	-25%	-10%	-21%	-25%
CC1=C(C(=O)N2CCCCCC2)CC(CC(=O)NCCN2CCOCC2)C(=O)N1Cc1ccc(F)cc1 (centres undefined)	.	.	.	.	.	-4%
Cc1ccc(-c2nnn(CC(=O)N(CC(=O)NC3CCCCC3)c3cccc(F)c3)n2)o1	10%	-1%	4%	-4%	20%	1%
CC(C)C[C@@H]1COc2cccc(N3CCC[C@H]3CO)c2S(=O)(=O)N1	.	.	.	.	.	-15%
CNC(=O)[C@H]1O[C@@H](n2cnc3c(NCc4cccc(I)c4)nc(Cl)nc32)[C@H](O)[C@@H]1O	23%	-5%[59 µM]	-1%	-26%	-14%	0%
NC1=C(Cl)C(=O)c2ccccc2C1=O	-19%	.	.	89µM*	.	-10%
COc1ccc(C(C)=O)cc1CSc1nnc(Nc2ccccc2C)s1	81%	-13%[59 µM]	-23%	-20%	11%	-13%
O=C(CN1C(=O)S/C(=C\c2ccccc2)C1=O)NCCCn1ccnc1	30%	35µM*	?	?	-23%	?
COCCC(=O)N1CCC(Oc2ccc(C(=O)N3CCCC(OC)C3)cc2)CC1 (centres undefined)	12%	29%	2%	-23%	19%	27µM*
COc1cc(/C=C/C(=O)OCC(=O)N(C)C2CCS(=O)(=O)C2)ccc1OC(F)F (centres undefined)	34%	.	-2%	-3%	-1%	-6%
CC(=O)Nc1nc(-c2ccc3c(c2)CC(C)N3C(=O)C2CC2)c(C)s1 (centres undefined)	?	25µM*	?	-32%	50µM*	-16%
CC(C)(CCCCCCCCCCC(C)(C)CC(=O)O)CC(=O)O	.	.	.	.	1%	.
